Most compounds without a hit are left out; they make up all but 19% or so of the library.
DT40 TDP1 no CPT: qHTS for Inhibitors of human tyrosyl-DNA phosphodiesterase 1 (TDP1): qHTS in cells in absence of CPT; DT40 Tdp1-/- hTDP1 cells, no CPT, ATP luminescence, 48 h; Potency, µM (doses to about 46.2 µM), inactives show at the highest dose activity change, negative = growth inhibition, usual class: inhibitors; 420,000 tested, 15% active; AID 686978, 2013; also: potency is read from the fitted curve at half-maximal effect; nearly all actives have a fitted effect of over 55% in size
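Luminescent ATP content (CellTiter-Glo) served as the growth readout. Knockout chicken DT40 cells expressing human TDP1 were exposed to compounds without camptothecin for a minimum 48 hr at 37 °C.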
HT1080 IDH1KD tx: kills HT-1080 cells with IDH1 knockdown; 360,000 tested, 2% active; HT-1080 IDH1 knockdown viability, ATP luminescence, 48 h; Potency, µM (doses to about 46.1 µM), for the others: at the top dose activity, negative = toxicity, actives largely listed as cytotoxic; AID 686971;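 also: potency is read from the fitted curve at half-maximal effect; 0% = DMSO wells and -100% = cell-free medium wells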
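In this qHTS, HT-1080 cells depleted of IDH1 are exposed for 48 h at 37 °C to compound titrations. Toxicity is scored from CellTiter-Glo luminescence, with DMSO as full viability and medium alone as none.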
DT40 TDP1 CPT: growth inhibition of DT40 Tdp1-/-;hTDP1 cells with camptothecin (screen for TDP1 inhibitors); chicken DT40 Tdp1-/-;hTDP1 cells + 20 nM CPT, ATP luminescence, 48 h; Potency, µM (series often up to 46.2 µM), for the others: at the highest dose activity change, negative = growth inhibition, most hits filed as inhibitors; 420,000 tested, 12% active; AID 686979; also: potency is read from the fitted curve at half-maximal effect; nearly all actives have a fitted effect of over 55% in size
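Cell growth measured by CellTiter-Glo luminescence after a minimum 48 h, 37 C compound exposure with 20 nM CPT in Tdp1-knockout DT40 cells stably expressing hTDP1, seeded 400/well; qHTS titration format.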
IL1B secr inh: inhibitors of inflammasome signaling (IL-1 beta secretion); THP-1 LPS/ATP IL-1B secretion, AlphaLISA, 16 h; stronger effect = lower value; activity change, % at 57.5 µM; 360,000 tested, 4.7% active; AID 743279; in the data active = activity change below about -50%; inconclusive = mostly about -30% to -49%
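THP-1 cells pretreated 1 hr with compounds (up to 57.5 uM final), then stimulated with LPS (250 ng/mL final) plus ATP (1.25 mM final); secreted IL-1B measured by AlphaLISA after 16 hr, decreased signal indicating inhibition.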
HT1080-NT tox: kills 2HG-producing HT-1080-NT fibrosarcoma cells; Potency, µM (highest dose often 46.1 µM), for the others: at the highest dose activity, negative = less viability, actives largely listed as cytotoxic; 360,000 tested, 1.6% active; HT-1080-NT fibrosarcoma viability, CellTiter-Glo ATP luminescence, 48 h;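 also: NT is the 2HG producing partner of a matched IDH1 knockdown line; potency is read from the fitted curve at half-maximal effect; 0% = DMSO-treated cells and -100% = media-only wells without cells; nearly all actives have a fitted effect of over 55% in size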
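A 48-hour cytotoxicity screen used HT-1080-NT cells plated 2 hours before compound delivery. ATP-based CellTiter-Glo luminescence measured viability, normalized to DMSO and no-cell controls.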
Starred values were filed as active, the others as inactive; [ ] = dose if it differs, or a comment. Unless noted, calls follow the shape of the dose curve; as a rule, active = well fitted curve in the direction sought with a large enough effect; inconclusive = small, poorly fitted or top-dose-only effect, or another doubt; inactive = no such curve, though single readings can be large; an effect the other way counts as inactive or inconclusive. Unless noted, % is scaled to controls: 0 for no effect and ±100 for the full control effect.

Results for CCN(CC)S(=O)(=O)c1cc(NC(=O)CNc2cccc(S(=O)(=O)N3CCCC3)c2)ccc1C ?
DT40 TDP1 no CPT: 2.6µM*; HT1080 IDH1KD tx: -21%; DT40 TDP1 CPT: 3.3µM*; IL1B secr inh: inconclusive; HT1080-NT tox: 4.6µM*

Results for CCOC(=O)CNC(=S)N(CCCN1CCN(C)CC1)Cc1cccs1 ?
DT40 TDP1 no CPT: -20%; HT1080 IDH1KD tx: 0%; DT40 TDP1 CPT: -3%; IL1B secr inh: -1; HT1080-NT tox: 3%

Results for CN(c1ccccc1)c1ccc(/C=N/NC(=O)CC#N)cc1 ?
DT40 TDP1 no CPT: inconclusive; HT1080 IDH1KD tx: -25%; DT40 TDP1 CPT: inconclusive; IL1B secr inh: 16; HT1080-NT tox: -6%

How did O=C(CNc1ccccc1OC(F)F)N1CCc2ccccc21 do in these assays?
DT40 TDP1 no CPT: -14%; HT1080 IDH1KD tx: 3%; DT40 TDP1 CPT: 1%; IL1B secr inh: 7; HT1080-NT tox: 1%

How did O=C(OCC(=O)c1ccc(Cl)s1)c1ccc(CO)cc1 do in these assays?
DT40 TDP1 no CPT: 0%; HT1080 IDH1KD tx: 14%; DT40 TDP1 CPT: -2%; IL1B secr inh: -9; HT1080-NT tox: 6%

Results for Cc1ccc([C@H]2N[C@]3(CCCN(Cc4ccc(Br)cc4)C3=O)[C@H]3C(=O)N(C)C(=O)[C@@H]23)cc1 ?
DT40 TDP1 no CPT: 13µM*; HT1080 IDH1KD tx: 4%; DT40 TDP1 CPT: 3%; IL1B secr inh: 14; HT1080-NT tox: -12%

How did Cn1nc(C(=O)Nc2ccc(S(=O)(=O)N3CCOCC3)cc2)c2ccccc2c1=O do in these assays?
DT40 TDP1 no CPT: inconclusive; HT1080 IDH1KD tx: 0%; DT40 TDP1 CPT: inconclusive; IL1B secr inh: 17; HT1080-NT tox: 6%

How did COc1ccc(-c2csc(C(O)c3ccc(F)c(OC)c3)n2)cn1 (stereo not given) do in these assays?
DT40 TDP1 no CPT: 23µM*; HT1080 IDH1KD tx: -29%; DT40 TDP1 CPT: 16µM*; IL1B secr inh: -16; HT1080-NT tox: -24%

Results for N=C1C(c2nc3ccccc3[nH]2)=C(O)CN1c1ccccc1 ?
DT40 TDP1 no CPT: 23µM*; HT1080 IDH1KD tx: -28%; DT40 TDP1 CPT: inconclusive; IL1B secr inh: 78; HT1080-NT tox: -8%

Results for COCCN(Cc1ccc(OC)cc1)c1c(C)nc2ccc(C(=O)Nc3ccc(NC(C)=O)cc3)cn12 ?
DT40 TDP1 no CPT: inconclusive; HT1080 IDH1KD tx: 6%; DT40 TDP1 CPT: inconclusive; IL1B secr inh: 18; HT1080-NT tox: 0%

Results for Cc1ccc(NC(=O)CSc2nncn2C)c(C)c1 ?
DT40 TDP1 no CPT: -15%; DT40 TDP1 CPT: -22%

What do the screens show for `COCCNC(=O)/C(C#N)=C/c1c(N2CCN(c3cccc(Cl)c3)CC2)nc2c(C)cccn2c1=O`?
DT40 TDP1 no CPT: 23µM*; HT1080 IDH1KD tx: -11%; DT40 TDP1 CPT: 16µM*; IL1B secr inh: inconclusive; HT1080-NT tox: inconclusive

What do the screens show for `Cc1ccc(C)c(N2CCN(C(=O)C3CCCN(c4ncnc5c4nc4n5CCCCC4)C3)CC2)c1` (stereo not given)?
DT40 TDP1 no CPT: 23µM*; HT1080 IDH1KD tx: 17%; DT40 TDP1 CPT: 16µM*; IL1B secr inh: inconclusive; HT1080-NT tox: 16%

Results for O=C1NC2(CCCCCC2)C(=O)N1Cc1ccccc1Cl ?
DT40 TDP1 no CPT: -14%; HT1080 IDH1KD tx: -6%; DT40 TDP1 CPT: -3%; IL1B secr inh: 16; HT1080-NT tox: -2%

Results for Cc1ccc(Cl)cc1N1CCN(C(=O)COCc2cc(-c3ccc4c(c3)OCO4)on2)CC1 ?
DT40 TDP1 no CPT: -25%; DT40 TDP1 CPT: -1%

What do the screens show for `Cc1ccc(-c2nnc(Nc3ccc(F)cc3)c3ccccc23)cc1S(=O)(=O)NC(C)C`?
DT40 TDP1 no CPT: 9.2µM*; DT40 TDP1 CPT: inconclusive

How did O=C(NCc1ccccc1)C(c1cc2ccccc2o1)n1c(=O)c(-c2ccccc2)nc2ccccc21 (stereo not given) do in these assays?
DT40 TDP1 no CPT: 13µM*; HT1080 IDH1KD tx: -2%; DT40 TDP1 CPT: 15µM*; IL1B secr inh: 12; HT1080-NT tox: 2%

What do the screens show for `COc1ccccc1CNC(=O)CCS(=O)(=O)c1ccc2c(c1)CCN2C(C)=O`?
DT40 TDP1 no CPT: -13%; HT1080 IDH1KD tx: 21%; DT40 TDP1 CPT: 6%; IL1B secr inh: 15; HT1080-NT tox: 12%

What do the screens show for `O=C(CCS(=O)(=O)c1nc(-c2ccc3c(c2)OCO3)cc(C(F)(F)F)n1)Nc1ccccc1F`?
DT40 TDP1 no CPT: 8.2µM*; DT40 TDP1 CPT: 7.3µM*

How did COc1ccc(C2/C=C\CN(C(=O)OCc3ccccc3)CC(=O)N2Cc2ccc(F)cc2)cc1 (stereo not given) do in these assays?
DT40 TDP1 no CPT: inconclusive; HT1080 IDH1KD tx: inconclusive; DT40 TDP1 CPT: inconclusive; IL1B secr inh: 50; HT1080-NT tox: -24%

Results for CCC1CCCCN1C(=O)CSc1nc(N)c(NC(=O)c2ccc(OC)c(OC)c2)c(=O)[nH]1 (stereo not given) ?
DT40 TDP1 no CPT: 16%; HT1080 IDH1KD tx: 0%; DT40 TDP1 CPT: 5%; IL1B secr inh: -2; HT1080-NT tox: 10%

What do the screens show for `O=C(N/N=C/c1cccnc1)c1cc(-c2ccccc2)nc2ccccc12`?
DT40 TDP1 no CPT: inconclusive; HT1080 IDH1KD tx: -23%; DT40 TDP1 CPT: inconclusive; IL1B secr inh: -6; HT1080-NT tox: inconclusive

How did COc1cc(C=NNC(=O)c2ccccc2-n2cccc2)ccc1O do in these assays?
DT40 TDP1 no CPT: inconclusive; HT1080 IDH1KD tx: -30%; DT40 TDP1 CPT: 26µM*; IL1B secr inh: 9; HT1080-NT tox: inconclusive

What do the screens show for `COc1ccc(C(C)=O)cc1COC(=O)C1CCN(C(=O)c2ccc(Cl)cc2)CC1`?
DT40 TDP1 no CPT: 27%; HT1080 IDH1KD tx: 7%; DT40 TDP1 CPT: -2%; IL1B secr inh: 15; HT1080-NT tox: 1%

How did CCc1ccc(/C=N/NC(=S)NCCc2ccccc2)cc1 do in these assays?
DT40 TDP1 no CPT: 16µM*; HT1080 IDH1KD tx: -4%; DT40 TDP1 CPT: inconclusive; IL1B secr inh: 13; HT1080-NT tox: 1%

What do the screens show for `O=C(c1ccc(F)cc1)N1CCCC(C(=O)N2CCN(c3ccccc3)CC2)C1` (stereo not given)?
DT40 TDP1 no CPT: inconclusive; HT1080 IDH1KD tx: 12%; DT40 TDP1 CPT: -15%; IL1B secr inh: 3; HT1080-NT tox: 12%

Results for CS(=O)(=O)N1CCC(C(=O)c2cccc(Cl)c2)CC1 ?
DT40 TDP1 no CPT: -6%; HT1080 IDH1KD tx: 1%; DT40 TDP1 CPT: -2%; IL1B secr inh: -14; HT1080-NT tox: -4%

How did Cc1cc(C)c(C(=O)c2ccccc2C(=O)O)c(C)c1 do in these assays?
DT40 TDP1 no CPT: inconclusive; HT1080 IDH1KD tx: -4%; DT40 TDP1 CPT: -7%; IL1B secr inh: -1; HT1080-NT tox: 4%

Source: PubChem
